# Values of other authors in PubChem BioAssay AID977611.
# Hit rate of the full screen: of about 3,900 compounds, about 3,900 (100%) were called active. Cut-off not given; nearly all actives show Kd up to about 4200 µM. So high a share suggests a set chosen from earlier hits. This is one part of the list. Where a SMILES comes first, the peptide text is derived from it.
# Assay: PubChem AID 977611
# Settings: PDB protein-ligand complexes, literature Kd
molecule,measurement,setting,value
CC[C@H](C)[C@H](NC(=O)[C@H](CO)NC(=O)[C@@H]1CCCN1C(=O)[C@H](C)N)C(=O)N[C@@H](CC(=O)O)C(=O)N[C@@H](CCCNC(N)N)C(=O)N[C@@H](CO)C(=O)N[C@H](C(=O)N[C@@H](CCCCN)C(=O)N1CCC[C@H]1C(=O)N[C@@H](C)C(=O)O)[C@@H](C)O (HELM PEPTIDE1{A.P.S.I.D.[NC(N)NCCC[C@H](N[*:1])C(=O)[*:2]].S.T.K.P.A}$$$$V2.0),Kd,"protein: mouse Gads T cell adaptor C-terminal SH3 domain, PDB entry 1h3h",0.22 µM (active)
CC(C)(CO[P+](O)(O)O[P+](O)(O)OC[C@H]1O[C@@H](n2cnc3c(N)ncnc32)[C@H](O)[C@@H]1O[P+](O)(O)O)[C@@H](O)C(=O)NCCC(=O)NCCSC(=O)CC[C@@H]1C(=O)CC[C@]2(C)C(=O)CC[C@@H]12,Kd,"protein: HTH-type transcriptional repressor KstR2, PDB entry 4w97",0.08 µM (active)
CC(C)(CO[P+](O)(O)O[P+](O)(O)OC[C@H]1O[C@@H](n2cnc3c(N)ncnc32)[C@H](O)[C@@H]1O[P+](O)(O)O)[C@@H](O)C(=O)NCCC(=O)NCCSC(=O)c1ccc2ccccc2c1O,Kd,"protein: 1,4-Dihydroxy-2-naphthoyl-CoA synthase MenB, PDB entry 4qij",2.9 µM (active)
H-KTKLL-OH,Kd,"protein: Coatomer subunit beta', PDB entry 4j78",22.5 µM (active)
H-LKTKLL-OH,Kd,"protein: coatomer alpha subunit, PDB entry 4j8b",16.1 µM (active)
CC(=O)c1ccc(N2CCN(C(=O)CN3CC[C@@H](C(=O)Nc4ccc(O)c(Cl)c4)C3)CC2)cc1,Kd,"protein: Mitogen-activated protein kinase 1 ERK2, PDB entry 4qyy",0.05 µM (active)
O=C(Nc1ccc2[nH]nc(-c3ccncc3)c2c1)[C@@H]1CCN(CC(=O)N2CCN(c3ccc(-c4ncccn4)cc3)CC2)C1,Kd,"protein: Mitogen-activated protein kinase 1 ERK2, PDB entry 4qta",0.2 µM (active)
C/C(=N\Nc1nc2ccccc2s1)c1ccc(-c2cccc(S(=O)(=O)NC(=O)CCCCCc3ccccc3)c2)o1,Kd,"protein: BCL-2-LIKE PROTEIN 1, PDB entry 3zk6",0.46 µM (active)
CNCc1ccc(C(F)(F)F)cc1,Kd,"protein: Dihydropteroate synthase BaDHPS, PDB entry 4nl1",130 µM (active)
Nc1ncnc2c1ccn2[C@@H]1O[C@@H]2CO[P+](O)(O)O[C@H]2[C@H]1O,Kd,"protein: Potassium/sodium hyperpolarization-activated cyclic nucleotide-gated channel 4 hHCN4, PDB entry 4nvp",0.027 µM (active)
Nc1ncnc2c1ncn2[C@@H]1O[C@@H]2CO[P+](O)(O)O[C@H]3[C@@H](O)[C@H](n4cnc5c(N)ncnc54)O[C@@H]3CO[P+](O)(O)O[C@H]2[C@H]1O,Kd,PDB entry 4qsh,8 µM (active)
same,Kd,"protein: PstA, PDB entry 4wk1",1.3 µM (active)
same,Kd,"protein: Staphylococcus aureus PII-like signal transduction protein PstA, PDB entry 4d3h",0.37 µM (active)
CC(=O)C(O)(O)[C@@H](O)CO[P+](O)(O)O,Kd,"protein: Transcriptional regulator LsrR, PDB entry 4l4z",2.1 µM (active)
CC(C)CC(=O)C(O)(O)[C@@H](O)CO[P+](O)(O)O,Kd,"protein: Transcriptional regulator LsrR, PDB entry 4l50",0.88 µM (active)
CC(CO)CCC[P+](O)(O)O[P+](O)(O)O (stereo unspecified),Kd,"protein: Intracellular B30.2 Domain of BTN3A1, PDB entry 4n7u",0.51 µM (active)
Nc1nc2c([nH]c[n+]2[C@@H]2O[C@@H]3CO[P+](O)(O)O[C@H]3[C@H]2O)c(=O)[nH]1,Kd,"protein: Cyclic nucleotide-gated potassium channel mll3241, PDB entry 4muv",1.73 µM (active)
Nc1nc2c([nH]c[n+]2[C@@H]2O[C@H](CO[P+](O)(O)O[P+](O)(O)O[P+](O)(O)O)[C@@H](O)[C@H]2O)c(=O)[nH]1,Kd,"protein: GTPase domain of Septin 10 from Schistosoma mansoni, PDB entry 4kva",115 µM (active)
same,Kd,"protein: eukaryotic translation initiation factor eIF5B (517-858) from Chaetomium thermophilum, PDB entry 4ncn",2.12 µM (active)
Nc1nc2c([nH]c[n+]2[C@@H]2O[C@H](CO[P+](O)(O)O[P+](O)(O)C[P+](O)(O)O)[C@@H](O)[C@H]2O)c(=O)[nH]1,Kd,"protein: Interferon-induced GTP-binding protein Mx1 stalkless-MxA, PDB entry 4p4s",11.5 µM (active)
Nc1nc2c([nH]c[n+]2[C@@H]2O[C@H](CO[P+](O)(O)O[P+](O)(O)O)[C@@H](O)[C@H]2O)c(=O)[nH]1,Kd,"protein: Ferrous iron uptake transporter protein B FeoB(A143S mutant), PDB entry 4non",5.71 µM (active)
same,Kd,"protein: GTPase domain of Septin 10 from Schistosoma mansoni, PDB entry 4kv9",146 µM (active)
same,Kd,"protein: Interferon-induced GTP-binding protein Mx1 stalkless-MxA, PDB entry 4p4t",41 µM (active)
same,Kd,"protein: Mitochondrial dynamic protein MID51, PDB entry 4nxv",3.8 µM (active)
